Screening data as filed in PubChem BioAssay.
HSP90 refold inh: HSP90 inhibitors, primary screen, cell lysate, luminescence; Heat shock protein HSP 90 (rabbit reticulocyte lysate; luciferase refolding); Rabbit reticulocyte lysate, luciferase refolding luminescence, 3 h; inhibition, % at 5.6 µM; actives 0.91% (n = 290,000); AID 1789, 2009;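 active means inhibition above the screen-wide mean plus 3 SD, computed separately per campaign, cut at about 16% in these data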;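 further: 0% = DMSO wells and 100% = 60 µM geldanamycin wells; inhibitors lower the luminescence because luciferase stays unfolded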
LGR2 inh: inhibitors of bursicon-induced LGR2 CRE-luciferase signal, primary screen, cell-based, HEK293, CRE-luciferase reporter, bursicon stimulation; bursicon-stimulated, 4 h; actives 0.35% (n = 380,000); inhibition, % at 9.99 µM;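 active means drop in luminescence signal, shown as inhibition above about 50% in the replicate tests, limit read from the data, passing the limit was not always enough; inconclusive means probably only some replicates passing the limit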;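 further: agonist challenge used bursicon conditioned medium at about half maximal strength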
TWEAK-Fn14 inh: inhibitors of TWEAK-Fn14 signaling, primary screen, luciferase reporter cells, uHTS. TWEAK-stimulated Fn14 reporter cells, luciferase luminescence, 8 h. inhibition, % at 10 µM. actives 2% (n = 360,000); in the data active means inhibition above about 50%
TROY signal inh: inhibitors of TROY-driven NF-kB signaling, primary screen, Q293 LMP1-TROYcd cells, NF-kB luciferase, uHTS | inhibition, % at 10 µM | AID 1347056, 2019 | Q293 LMP1-TROYcd NF-kB luciferase reporter, 4 h | actives 0.98% (n = 360,000);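 active means compounds whose plate-normalised and pattern-corrected inhibition of the luciferase reporter signal at the single screening dose is 50% or more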
Active calls of the source: *; u = inconclusive; x = no result given; ! = not active in a repeat. Most compounds without a hit are left out; they make up all but 2.2% or so of the library.

SMILES	HSP90 refold inh	LGR2 inh	TWEAK-Fn14 inh	TROY signal inh
COc1ccccc1C#Cc1cnc2c(c1)C(=O)N([C@@H](C)CO)C[C@@H](C)[C@@H](CN(C)C(=O)c1ccc3c(c1)OCO3)O2	x	-17	x	x
O=[N+]([O-])c1ccccc1S(=O)NCc1c(Cl)cccc1Cl (stereo not drawn)	x	-2	8	55*
CC(=O)NNC(=O)CCn1c2c(c3ccccc31)CCCC2	-1	-4	5	8
NNC(=O)CSc1nc(-c2ccccc2)cn1-c1ccccc1	3	-8	63*	72*
CN(C)CC(=O)N1[C@@H]2c3ccc(C4=CCCC4)c(=O)n3C[C@H]1[C@H](CO)[C@H]2C(=O)NCC1CC1	x	-15	x	x
COc1ccc2c3c(n(C)c2c1)[C@H](CO)N(CC1CCCC1)CC31CN(C(C)=O)C1	x	-20	x	x
COc1ccc2[nH]c3c(N4CCc5ccccc5C4)ncnc3c2c1	-5	79*	92*	69*
COc1ccccc1C(=O)Nc1ccc2c(c1)C(=O)N(C)C[C@@H](OC)[C@@H](C)CN(C)[C@@H](C)CO2	x	-4	x	x
C[C@H]1CN([C@@H](C)CO)C(=O)CCCn2nncc2CO[C@@H]1CN(C)C(=O)Nc1ccc(F)cc1	x	-15	x	x
COc1ccc(NC2=C(C(C)=O)C(c3ccccc3)C(C(C)=O)C(C)(O)C2)cc1 (stereo not drawn)	-2	-18	-4	2
CCc1nc(NCC2CCCO2)c2oc3ccccc3c2n1 (stereo not drawn)	2	x	87*	x
O=C(OCn1ncc(Cl)c(Cl)c1=O)c1ccccc1Cl	-2	x	104*	73*
CCCCN(CC)CCCNC(=O)c1cn(CC)c2ccc(S(=O)(=O)N3CCc4ccccc4C3)cc2c1=O	-3	85*	-16	-14
Cc1cc(C)n(CC(=O)Nc2cccc(C(F)(F)F)c2)n1	2	23	11	-2
Cc1cccc(C(=O)Nc2ccc3c(c2)nc(C)n3C)c1	8	10	59*	19
O=C(OCn1ncc(Cl)c(Cl)c1=O)c1ccc(F)cc1	-4	x	x	x
Oc1ccc(NC(=S)N=Nc2c(O)[nH]c3ccc(Br)cc23)cc1	2	22	-31	24
COc1ccc(N2CCN(c3ncnc4c3[nH]c3ccccc34)CC2)cc1	-6	x	77*	76*
Cc1cccc(-c2ccc3[nH]c4c(c3c2)CCN2C[C@@H]([C@H](C)OC(=O)Nc3ccccc3C)[C@@H](N(C)C(=O)Nc3ccccc3C)C[C@@H]42)c1	x	10	88*	20
COc1ccc(-c2csc(N3C(=O)C4C5c6ccccc6C(c6ccccc65)[C@@H]4C3=O)n2)cc1 (stereo partly drawn)	0	-2	7	-12
Cc1cc(C)cc(OCC(=O)Nc2cccc(-c3nnc(-c4ccco4)o3)c2)c1	5	34	68*	57*
CC(=O)N(c1ccccc1)C1CCCC1	-1	18	-21	20
O=c1ccc2ccccc2c2ccccc12	x	3	94*	52*
C[C@@H]1CN([C@@H](C)CO)S(=O)(=O)c2ccc(-c3ccc(C(=O)N(C)C)cc3)cc2O[C@@H]1CN(C)C(=O)Nc1ccccc1F	x	-11	x	x
O=C(Nc1cccc(Cl)c1)Nc1nnc(CSCCOc2ccc(Cl)cc2)s1	-5	15	50	51*
SMILES	HSP90 refold inh	LGR2 inh	TWEAK-Fn14 inh	TROY signal inh
CN(C)S(=O)(=O)c1ccc(NC(=O)CSc2nc3ccccc3n2-c2ccccc2)cc1	1	13	47	2
Cc1onc(-c2c(F)cccc2Cl)c1C(=O)OCC(=O)NCc1ccco1	15	x	6	54*
COc1ccccc1CNC(=O)C[C@H]1C[C@@H]2c3cc(NS(=O)(=O)c4ccc(F)cc4)ccc3O[C@@H]2[C@H](CO)O1	x	3	x	x
Cc1ccc(NC(=O)Cn2nc(C)c3ccccc3c2=O)cc1	0	x	72*	x
COc1ccc(-n2ncc3c(N4CCN(c5cc(C)ccc5C)CC4)ncnc32)cc1	-3	9	-18	-11
O=S(=O)(Nc1nc2ccccc2nc1Nc1ccc(N2CCOCC2)cc1)c1cc(Cl)ccc1Cl	3	13	80*	61*
CN(C)c1ccc(NC(=O)c2cccc(C(=O)Nc3ccc(N(C)C)cc3)n2)cc1	-3	-15	51*	11
COc1ccc(S(=O)(=O)N(C)C[C@@H]2OCCCC[C@H](C)Oc3ccc(NC(=O)Nc4ccc(F)cc4)cc3C(=O)N([C@@H](C)CO)C[C@@H]2C)cc1	x	7	x	x
COC(=O)N1C(=O)[C@](c2ccc(Cl)cc2)(C(C)C)N1C(=O)OC	0	17	38	6
CC(=O)Nc1cc(-c2cccc(NS(C)(=O)=O)c2)cn2c(-c3cccc(C(C)=O)c3)cnc12	x	-26	-22	6
CCCOc1ccccc1N/C(=N/c1nc(C)cc(C)n1)NC(=O)COc1ccc(OC)cc1	5	x	53*	18
CCCC(=O)N1CC2(C1)CN(C(=O)CC1CC1)[C@@H](CO)c1c2c2ccc(OC)cc2n1C	x	-6	x	x
COCC(=O)Nc1nc2ccc(C)cc2s1	17*	x	23	-17
Cn1nnnc1Sc1ncnc2scc(-c3ccccc3)c12	3	29	28	33
O=c1c(Cl)c(Nc2cccc(Cl)c2)cnn1-c1nc2ccccc2s1	16*	14	62*	26
COCCN=c1scc(-c2ccc3c(c2)NC(=O)CO3)n1/N=C(\C)c1ccc(O)cc1	0	10	20	13
Fc1cccc(-c2cc3nc4c(c(N5CCC6(CC5)OCCO6)n3n2)CCCC4)c1	10	x	54*	42
COCC#Cc1cnc2c(c1)C(=O)N([C@H](C)CO)C[C@H](C)[C@H](CN(C)Cc1ccccc1F)O2	x	-1	x	x
CC1C/C(=C\c2cccnc2)C(=O)/C(=C/c2cccnc2)C1 (stereo not drawn)	2	85*	103*	52*
O=C(Nc1ccccc1)Nc1nnc(-c2ccccc2)o1	1	x	-14	14
Cc1noc(C)c1NC(=O)Nc1cccc2c1O[C@@H](CN(C)S(=O)(=O)c1cccs1)[C@@H](C)CN([C@@H](C)CO)C2=O	x	-9	x	x
O=C(N=c1nc2ccccn2s1)c1ccccc1	x	x	95*	59*
Cc1cc2cc(CNC(=S)NCc3ccccc3)ccc2n1C	1	6	11	3
COc1ccc(S(=O)(=O)N2CCCC(C(=O)NCc3ccco3)C2)cc1Cl (stereo not drawn)	4	4	86*	-8
O=C1C=CC(=O)C(CNc2ccc(C(=O)OCc3ccccc3)cc2)=C1	x	9	107*	41
SMILES	HSP90 refold inh	LGR2 inh	TWEAK-Fn14 inh	TROY signal inh
COc1ccc(S(=O)(=O)Nc2ccc3c(c2)CC(=O)N([C@@H](C)CO)C[C@@H](C)[C@H](CN(C)S(=O)(=O)c2ccc(Cl)cc2)O3)cc1	x	-10	x	x
COc1cc(OC)c(OC)cc1/C=C1\CC(C)C/C(=C\c2cc(OC)c(OC)cc2OC)C1=O (stereo not drawn)	-3	16	64*	37
COc1ccc(CC(=O)Nc2nc(-c3ccccc3)c(C(C)=O)s2)cc1OC	2	10	57*	21
COc1ccc(-c2nc(-c3cccnc3)no2)cc1OC	-4	-57	84*	-31
COc1ccc(-c2cc(C(F)(F)F)nc(N)n2)cc1	1	-27	46	-19
COc1ccc(S(=O)(=O)Nc2cc(SCC(=O)O)c(O)c3ccccc23)cc1	7	-14	93*	51*
Cc1noc(C)c1S(=O)(=O)N(C)C[C@@H]1OCCCC[C@H](C)Oc2ccc(NS(=O)(=O)c3cccs3)cc2C(=O)N([C@H](C)CO)C[C@H]1C	x	8	x	x
Cc1nc2cc(NCc3nc4ccccc4n3Cc3ccccc3)ccc2n1C	16*	x	90*	87*
